Source: PubChem
Rows were chosen to be rich in hits. Some 1.2% of all compounds tested hit in one or more screens of this group.
GC-B act – human GC-B receptor activators, primary screen, HEK293 GC-B cells, cGMP TR-FRET, EC30 CNP | hit rate 0.11% among 370,000 | activation, % at 10 µM | 0% at EC30 CNP, 100% saturating CNP;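 active = activation at 10 µM reaching about 35% in either raw or pattern-adjusted values, limit read from the data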
Target sequence (P20594 whole entry, looked up): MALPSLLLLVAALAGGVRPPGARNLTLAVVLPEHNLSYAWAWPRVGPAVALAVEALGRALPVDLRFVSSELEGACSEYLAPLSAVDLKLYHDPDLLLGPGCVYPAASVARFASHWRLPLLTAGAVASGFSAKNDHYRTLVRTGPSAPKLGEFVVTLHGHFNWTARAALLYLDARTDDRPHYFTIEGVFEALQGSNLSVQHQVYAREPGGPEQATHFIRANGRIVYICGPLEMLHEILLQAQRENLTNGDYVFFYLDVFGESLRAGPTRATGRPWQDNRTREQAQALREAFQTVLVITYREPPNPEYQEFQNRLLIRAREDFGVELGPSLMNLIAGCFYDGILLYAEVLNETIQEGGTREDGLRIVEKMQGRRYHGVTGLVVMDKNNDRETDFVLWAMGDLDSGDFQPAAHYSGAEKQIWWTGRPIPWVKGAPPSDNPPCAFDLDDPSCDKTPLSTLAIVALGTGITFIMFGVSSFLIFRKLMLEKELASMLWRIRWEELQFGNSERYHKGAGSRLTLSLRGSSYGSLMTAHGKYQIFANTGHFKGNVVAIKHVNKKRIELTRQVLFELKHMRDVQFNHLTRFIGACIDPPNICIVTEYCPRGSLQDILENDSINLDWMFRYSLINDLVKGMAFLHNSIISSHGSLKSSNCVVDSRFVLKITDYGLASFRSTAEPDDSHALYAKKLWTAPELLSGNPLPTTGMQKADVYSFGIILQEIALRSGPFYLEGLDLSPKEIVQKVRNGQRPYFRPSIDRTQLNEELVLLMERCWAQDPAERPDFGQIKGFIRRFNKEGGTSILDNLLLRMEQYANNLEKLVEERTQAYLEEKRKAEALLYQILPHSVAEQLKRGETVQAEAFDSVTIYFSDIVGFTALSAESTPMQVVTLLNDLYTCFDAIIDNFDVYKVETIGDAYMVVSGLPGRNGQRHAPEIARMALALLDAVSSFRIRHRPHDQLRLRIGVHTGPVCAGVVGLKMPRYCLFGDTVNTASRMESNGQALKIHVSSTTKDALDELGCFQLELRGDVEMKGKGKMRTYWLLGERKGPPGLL
NPR1 activator – GC-A stimulated cGMP production enhancers – HEK293 GC-A cells, cGMP TR-FRET, EC30 ANP, primary screen; Atrial natriuretic peptide receptor 1 (Homo sapiens), P16066; 0% at EC30 ANP, 100% saturating ANP; activation, % at 10 µM; hit rate 0.14% among 370,000; in the data active = activation above about 40%
NOD2 RIPK2 PPI – NOD2-RIPK2 binding disruptors in cells, primary screen, fluorescence, CHO cells, BLA complementation | CCF4 ratio | inhibition, % at 4.98 µM | hit rate 0.38% among 360,000 | AID 624267, 2012; in the data active = inhibition above about 21%;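 note: 0% = vehicle only and 100% = reference blocker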
TLR4 MyD88 comp – inhibitors of TLR4-MyD88 association in cells, primary screen, cell-based, HeLa CL3-4, BLA complementation, FRET ratio. Toll-like receptor 4 (Homo sapiens) + Myeloid differentiation primary response protein …. HeLa CL3-4 TLR4/MyD88 BLA complementation. inhibition, % at 8.4 µM. hit rate 0.18% among 200,000. AID 861, 2007; in the data active = inhibition above about 25%;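 note: 0% = vehicle and 100% = reference inhibitor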
TLR9-MyD88 block – inhibitors of TLR9-MyD88 association in cells, primary screen, cell-based, CHO, BLA complementation, fluorescence. hit rate 0.21% among 340,000. inhibition, % at 4.98 µM. Toll-like receptor 9 (Homo sapiens) + Myeloid differentiation primary response protein …. CCF4 FRET ratio;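 active = inhibition above the mean over all tested compounds plus 3 SD, cut at about 21% in these data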;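 note: 0% = DMSO only wells and 100% = clavulanate BLA inhibitor control wells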
Neddylation inh – inhibitors of cullin neddylation, primary screen, biochemical, TR-FRET, uHTS, NAE and Ubc12; NEDD8-conjugating enzyme Ubc12 (Homo sapiens) + NEDD8-activating enzyme E1 regulatory …; inhibition, % at 25 µM; hit rate 0.58% among 360,000; AID 651699, 2012; in the data active = inhibition above about 36%
Neddyl inh conf – blockade of NEDD8 conjugation to cullin – biochemical, TR-FRET, single concentration, confirmation; calls only at 25 µM; AID 652217, 2013; shares compounds with Neddylation inh; TR-FRET cullin neddylation biochemical assay; hit rate 13% among 1,800; in the data active = inhibition above about 40%;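 note: neddylation substrate is the cullin 1 ring ligase complex with SKP2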
An asterisk follows results filed as active; i = inactive; . = no result shown; + = active, no number.

SMILES	GC-B act	NPR1 activator	NOD2 RIPK2 PPI	TLR4 MyD88 comp	TLR9-MyD88 block	Neddylation inh	Neddyl inh conf
CCOC(=O)[C@]12CCCC=C1N(CCc1ccc(OC)c(OC)c1)C(=O)[C@H](CC(=O)N1CCCC1)C2	-0.5	0.1	4.3	.	.	-11.7	.
COc1ccc(OC)c(NC(=S)NCc2ccc(S(N)(=O)=O)cc2)c1	2.2	0.4	-6.4	-2.9	15.9	3.4	.
COc1ccccc1-c1cc(C(=O)NCCN2CCOCC2)no1	5.1	0.8	0.5	9.1	0.1	15.0	.
COc1ccc(NC(=O)CN2C(=O)NC3(CCCCC3C)C2=O)cc1OC (configuration not stated)	1.6	1.7	3.4	.	-2.1	-18.9	.
CN(Cc1ccccc1)S(=O)(=O)c1cccc(C(=O)OCC2CCCCC2)c1	5.1	-1.2	.	.	.	.	.
Cc1ccccc1-c1cnc(C(O)c2c(C)ccc3ccccc23)[nH]1 (configuration not stated)	-5.9	-1.7	-18.3	.	.	-15.3	.
CC1(C)CC(=O)c2cc(OCC(=O)N3CCCCCC3)ccc2O1	4.9	5.3	-1.4	-6.5	5.5	.	.
C[C@H](O)[C@@H]1C(=O)N2CCc3c([nH]c4c(-c5ccc6c(c5)OCO6)cccc34)[C@@H]2C[C@@H]1N(C)C(=O)c1ccccc1F	-9.8	-4.7	.	.	.	.	.
CC1(C)CC(=O)C2=C(C1)c1c(ccc3ccccc13)NC2c1ccc(OCC(=O)O)cc1 (configuration not stated)	3.8	-1.7	12.4	.	3.7	.	.
Cc1c(C)c2ccc(OC(C)C(=O)N3C[C@H]4C[C@@H](C3)c3cccc(=O)n3C4)c(C)c2oc1=O (some centres not stated)	-5.3	-3.9	-14.5	.	2.7	43.7*	i
CC(=O)N(C)c1cccc(-c2ccc3nnc(C)n3n2)c1	-1.9	5.7	-0.9	.	7.5	52.9*	.
O=C(N/N=C/c1cn(-c2ccccc2)nc1-c1ccccc1)c1ccco1	3.6	0.3	-32.3	-11.9	-7.2	41.4*	i
CSc1ccc(/C=N/n2nnnc2N)cc1	0.4	-0.5	7.2	-2.2	-3.5	44.5*	+
COc1ccc(-c2cc(C(=O)OCC(=O)N3CCCCC3)c3ccccc3n2)cc1OC	5.1	7.0	17.9	.	-11.8	45.1*	i
CCSc1nnc(NC(=O)c2cccc(S(=O)(=O)N(C)c3ccc(C)cc3)c2)s1	2.0	-1.2	-4.3	5.2	0.4	44.4*	i
CCOc1ccccc1NC(=O)COC(=O)c1c(CC)noc1C	-1.5	-3.2	-14.4	.	-5.0	5.3	.
O=C(Nc1ccc(-n2cnnn2)cc1)c1cn2ccccc2n1	-2.1	4.0	1.4	.	-2.9	52.4*	i
CCOc1ccc(/C=N/NC(=O)c2cc3c(OC)cccc3[nH]2)cc1	-4.2	1.7	5.3	.	2.5	42.8*	i
CCCCn1nnnc1C(c1cc2ccccc2o1)N1CCN(c2c(C)cccc2C)CC1 (configuration not stated)	1.5	2.3	-3.2	.	.	9.2	.
Cc1ccc(C(=O)NNC(=O)c2n[nH]c(=O)c3ccccc23)cc1C	-3.1	-2.2	-15.2	.	10.5	-6.2	.
COc1ccc(CN2CN3Cc4ccc(C)cc4C3CS2(=O)=O)cc1 (configuration not stated)	5.8	1.3	.	.	.	.	.
COCCNc1nnnc2c1sc1nc(N3CCOCC3)c3c(c12)CC(C)(C)OC3	27.6	29.4	1.1	-0.8	-6.3	6.0	.
COCCNC(=O)/C(C#N)=C/c1c(N2CCN(c3ccccc3)CC2)nc2c(C)cccn2c1=O	-0.1	6.1	-1.1	.	-7.2	58.4*	i
Cc1cc(-c2ccc3c(c2)COc2c4ccccc4nn2-3)on1	-2.1	-0.8	2.9	.	-0.9	43.5*	i
CCCCCCc1ccc(-c2ccc(C#N)cc2)cc1	-0.5	1.0	.	.	.	.	.
SMILES	GC-B act	NPR1 activator	NOD2 RIPK2 PPI	TLR4 MyD88 comp	TLR9-MyD88 block	Neddylation inh	Neddyl inh conf
C[C@H]1[C@H](NC(=O)c2cccc(Cl)c2)CC[C@@]23CCCN2C(=O)CCC[C@@H]13	-3.8	2.7	.	.	.	.	.
Cc1csc2ncc(C(=O)NCc3ccco3)c(=O)n12	2.7	5.6	-9.3	-6.5	-1.2	43.2*	i
CN(C)c1ccc(/C=N/NC(=O)c2cccc(N3CCCC3=O)c2)cc1	-7.0	-9.6	-5.0	13.6	5.4	41.6*	i
CS(=O)(=O)N1CCCCC1c1cc(C(=O)Nc2ccccc2Cl)no1 (configuration not stated)	2.2	-1.4	-9.0	.	.	-2.4	.
COc1cc(C2C3=C(Nc4ncnn42)c2ccccc2CC3)cc(OC)c1OC (configuration not stated)	3.2	-1.4	5.2	4.4	-5.6	14.0	.
CC(C)C[C@@H](CSc1ccccc1)N1CCN(CCc2ccccc2)CCC1=O	0.2	1.1	17.5	.	7.9	28.8*	i
Cc1ccc(S(=O)(=O)N2CCOCC2)cc1C(=O)N1C(=O)c2cccc(N)c2C1=O	-0.9	0.3	10.5	-7.7	-0.7	.	.
CC1Oc2ccc(C#N)cc2N(Cc2ccccc2OC(F)(F)F)C1=O (configuration not stated)	1.2	1.8	-6.5	.	.	-2.8	.
Cc1c(OC(C)C(=O)NCCCN2CCOCC2)ccc2c3c(c(=O)oc12)CCC3 (configuration not stated)	-3.1	-2.0	2.2	.	-7.9	30.0	.
O=C(NCC1CCCCC1)c1cc2ccccc2cc1O	-4.1	6.2	-0.8	.	7.2	45.0*	.
COc1ccc(-c2nc3c(n2O)CCC/C3=N\O)cc1	2.5	-0.3	-12.9	11.2	-8.7	45.1*	i
CCN(CC)C(=O)C1=C(C)N(Cc2ccccc2)C(=O)C(CC(=O)NCC2CCCCC2)C1 (configuration not stated)	4.7	1.1	-4.0	.	4.3	7.4	.
COC(CNC(=O)[C@H](Cc1c[nH]c2ccccc12)NC1(C(=O)NC2CCCCC2)CCCCC1)OC	-6.9	-2.4	.	.	.	.	.
CCCC[n+]1ccn(-c2nc3ccccc3nc2[N-]S(=O)(=O)c2cccs2)c1	-2.7	0.8	-13.0	.	-7.3	42.6*	i
C[C@H](CCC(=O)N(c1ccccc1)c1ccccc1)CC1CCCCC1	3.5	-1.5	.	.	.	.	.
COc1cc(-c2nc3cnccn3c2Nc2ccc(C(C)C)cc2)ccc1O	1.3	54.8*	-2.1	-3.3	8.9	.	.
Cc1cc(N2CCN(C)CC2)nc2ccc(NC(=O)CCC(=O)NCCc3ccc(Cl)cc3)cc12	1.2	-0.8	2.7	.	3.4	41.7*	i
CN(C)C(CNC(=O)c1ccc(Br)cc1)c1ccco1 (configuration not stated)	3.0	5.8	-2.2	.	3.1	-5.4	.
Cc1cccn2c(=O)c(C=Nc3ccccc3)c(NCCO)nc12	0.0	3.0	-5.3	-16.3	0.7	45.8*	i
